Measured values reported in the supplement of paper PMC12340641.
Structures can show the parent of a compound that is named as a salt. ± gives the standard deviation of the averaged measurements.

These compounds were tested on HEK293FT dCK*-IKZF1 (assay: relative growth recovery (pomalidomide 10 uM = 100%, DMSO = 0%); higher = more growth rescue (IKZF1 fusion degradation)). Details: compound concentration: 5 uM; AraC concentration: 0.3 uM; overnight pretreatment + 4 days AraC.
Summary of the method: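 HEK293FT cells stably expressing a dCK*-IKZF1 fusion (300/well, 384-well) received 5 μM compound 2 h after seeding. After overnight at 37 °C they received a nucleoside suicide substrate at 0.3 μM plus medium for 4 days. On day 5, Hoechst 33342-stained nuclei were counted by whole-well imaging. Growth recovery was normalised per plate to a reference degrader (100%) and vehicle (0%); values are means of duplicates run on different days.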

Compound	relative growth recovery [%]
Cc1ncsc1-c1ccc(CNC(=O)[C@@H]2C[C@@H](O)CN2C(=O)[C@@H](NC(=O)COCCOCCOc2ccc(-c3ccc4ncnc(Nc5ccc(OCc6cccc(F)c6)c(Cl)c5)c4c3)cc2)C(C)(C)C)cc1	19.7
COc1cc(N2CCN(CCOCCOCCNC(=O)CNc3cccc4c3C(=O)N(C3CCC(=O)NC3=O)C4=O)CC2)ccc1Nc1ncc(Cl)c(Nc2ccccc2S(=O)(=O)C(C)C)n1 (centres undefined)	-4.32
OC1(c2ccc(Cl)c(C(F)(F)F)c2)CCN(CCCC(c2ccc(F)cc2)c2ccc(F)cc2)CC1	-5.21
CCCCCNC(=N)N/N=C/c1c[nH]c2ccc(OC)cc12	-2.16
COc1ccc(Cl)cc1C(=O)NCCc1ccc(S(=O)(=O)NC(=O)NC2CCCCC2)cc1	3.14
CCc1c2c(nc3ccc(OC(=O)N4CCC(N5CCCCC5)CC4)cc13)-c1cc3c(c(=O)n1C2)COC(=O)[C@]3(O)CC [irinotecan]	-13.9
COC1=C(OC)C(=O)C(CCCCCCCCCCO)=C(C)C1=O	-2.21
COc1cc(N2CCC(N3CCN(C(=O)CNc4cccc5c4C(=O)N(C4CCC(=O)NC4=O)C5=O)CC3)CC2)ccc1Nc1ncc(Cl)c(Nc2ccccc2P(C)(C)=O)n1 (centres undefined)	-0.385
CN(C)CCOC1=Cc2ccccc2Sc2ccc(Cl)cc21 [zotepine]	-1.67
Cc1ccc(S(=O)(=O)N/N=C/c2cc(Br)ccc2O)cc1	2.03 ± 2.8
CC1(S(=O)(=O)[O-])CC(=O)c2ccccc2C1=O (centres undefined) [menadione-bisulfite]	-7.9
CC1(C)CCC2=C(O1)c1ccccc1C(=O)C2=O	-10.9
COc1ccc(NS(=O)(=O)c2ccc(N=Nc3ccc(O)c(C(=O)O)c3)cc2)nn1 [salazodine]	-2.83
CN1CCN(c2ncc(-c3cc(Cl)cc(Cl)c3Cl)c(N)n2)CC1 [sipatrigine]	2.4
CC(C)(C)c1cc(O)c(C(C)(C)C)cc1O	-0.575
CN(C)CCC=C1c2ccccc2CCc2ccccc21 [Amitriptyline HCl]	-1.42
O=C(Nc1ccc(S(=O)(=O)Nc2ccccc2Cl)c(Cl)c1)c1ccccn1	-1.18
C[n+]1c2cc(N)ccc2cc2ccc(N)cc21.Nc1ccc2cc3ccc(N)cc3nc2c1 [Acriflavine hydrochloride]	-14
Oc1cc2c(cc1O)[C@@H]1c3ccc(O)c(O)c3OC[C@]1(O)C2 [Hematoxylin (Hydroxybrazilin)]	-1.47
c1cc2c(cc1C1CCCCC1)c1c3n2CCNC3CCC1 (centres undefined) [tetrindole]	-9.3

Compound	relative growth recovery [%]
C[n+]1c2cc(N)ccc2cc2ccc(N)cc21	-15
O=C1Nc2ccc(Cl)cc2[C@@](C#CC2CC2)(C(F)(F)F)O1 [Efavirenz]	0.45
COc1cccc2c(O)c3c(O)c4c(c(O)c3c(O)c12)=C(O[C@H]1C[C@H](N)[C@H](O)[C@H](C)O1)C[C@](O)(C(=O)CO)C=4 [Doxorubicin HCl]	-13.4
Cc1ncsc1-c1ccc(CNC(=O)[C@@H]2C[C@@H](O)CN2C(=O)[C@@H](NC(=O)COCCCCOc2ccc(-c3ccc(N4C(=S)N(c5ccc(C#N)c(C(F)(F)F)c5)C(=O)C4(C)C)cc3)cc2)C(C)(C)C)cc1	55.3
CC(C)CCN1c2nc(Nc3cc(F)c(O)c(F)c3)ncc2N(C)C(=O)C1C (centres undefined)	-11.3
CCCCCCCCCCCC1=C(O)C(=O)C=C(O)C1=O [embelin]	-3.97
Nc1ccc(S(=O)(=O)Nc2ncccn2)cc1	2.56
C=C1/C(=C/C=C2\CCC[C@]3(C)[C@@H]([C@H](C)/C=C/[C@@H](C)C(C)C)CC[C@@H]23)C[C@@H](O)C[C@@H]1O [Doxercalciferol (Hectorol)]	2.85
Cc1nc(-c2cccnc2)sc1C(=O)Nc1ccccc1-c1cn2c(CN3CCOCC3)csc2n1	-0.27
C=C1C(=O)O[C@@H]2[C@H]3O[C@]3(C)CC/C=C(\C)CC[C@@H]12 [parthenolide-(alternate-stereo)]	-12.4
O=C1Nc2ccc(I)cc2/C1=C/c1cc(Br)c(O)c(Br)c1	-2.06
CC(C)n1nc(-c2ccc3oc(N)nc3c2)c2c(N)ncnc21	-12.4
Oc1cc(O)c2cc(O)c(-c3cc(O)c(O)c(O)c3)[o+]c2c1 [delphinidin]	-1.78
COc1ncnc(NS(=O)(=O)c2ccc(N)cc2)c1OC	0.355
O=C(N/N=C/c1ccccc1O)c1ccccc1O	-2.29
C=C(NNC(=S)NNC(=S)Nc1ccccc1Cl)c1ccccn1	-12.8
O=S(=O)(O)CCSSCCS(=O)(=O)O	0.365
CC(C)[C@@H]1CC[C@@H](C)C[C@@H]1P(=O)(c1ccccc1)c1ccccc1	-0.475
O=C1Nc2cc(Br)ccc2/C1=C1/Nc2ccccc2/C1=N\O [3-inhibitor]	-4.43
